# Records with an inconclusive call do not appear. A call without a number means that no potency is given here. Calls of active or inactive are those of the source. Unless noted, calls follow the shape of the dose curve; as a rule, active = well fitted curve in the direction sought with a large enough effect; inconclusive = small, poorly fitted or top-dose-only effect, or another doubt; inactive = no such curve, though single readings can be large; an effect the other way counts as inactive or inconclusive.
# Columns and labels:
# [1] = molecular target: Voltage-gated inwardly rectifying potassium channel KCNH2 (Homo sapiens) (UniProt Q12809); test: qHTS Assay for Small Molecule Inhibitors of the Human hERG Channel Activity (AID 588834);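 also: lower thallium flux fluorescence means stronger hERG block; nearly all actives have a fitted effect of over 50% in size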; also: potency is read from the fitted curve at half-maximal effect
# Outline: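 Concentration-response qHTS measuring drop in thallium-sensitive dye signal. U2OS cells carrying BacMam hERG; compound exposure ~10 min, then stimulation buffer and 2 min read at 1 sec intervals.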
# [2] = S16 Schwann cell viability assay (CellTiter-Glo assay) (AID 624031); also: nearly all actives have a fitted effect of over 70% in size; also: potency is read from the fitted curve at half-maximal effect
# Outline: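 Following overnight culture in 10% FBS DMEM, parental S16 rat Schwann cells are dosed for 24 h at 37 °C. Viability is read as CellTiter-Glo luminescence and expressed as % activity relative to DMSO (0%) and no-cell wells.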
# [3] = S16 Schwann cell PMP22 intronic element firefly luciferase assay (AID 624032); also: nearly all actives have a fitted effect of over 30% in size; also: potency is read from the fitted curve at half-maximal effect
# Outline: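 Rat S16 Schwann cells stably carrying firefly luciferase driven by a PMP22 intronic element, in 10% FBS, treated 24 h at 37 C. ONE-Glo luminescence normalized to PTC124 control and DMSO (0%); curves classed by r2, magnitude and activity.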
# [4] = molecular target: Glutaminase kidney isoform, mitochondrial (Homo sapiens) (UniProt O94925); test: qHTS for Inhibitors of Glutaminase (GLS): LOPAC Validation (AID 624146); also: nearly all actives have a fitted effect of over 60% in size; also: potency is read from the fitted curve at half-maximal effect
# Outline: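 Glutamate formation by hKGA was monitored fluorometrically using coupled glutamate oxidase, HRP and Amplex Red. Substrate was added as 1 mM L-glutamine solution; incubation was 30 min at RT after an initial read.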
# [5] = molecular target: Luciferin 4-monooxygenase (Photinus pyralis) (UniProt P08659); test: Biochemical firefly luciferase enzyme assay for NPC (AID 624030);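 also: purified P. pyralis luciferase at 10 nM with luciferin and ATP substrate; nearly all actives have a fitted effect of over 70% in size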
# Outline: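 Purified P. pyralis luciferase at 10 nM in 50 mM Tris Acetate (final), luminescence read within 5 minutes of enzyme addition to compounds. Activity normalised to PTC124 versus DMSO; concentration-response curves classed by r2, magnitude and activity.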
# [6] = S16 Schwann cell PMP22 intronic element beta-lactamase assay (AID 624044; calls by dose curve; also: nearly all actives have a fitted effect of over 15% in size; also: potency is read from the fitted curve at half-maximal effect); settings: S16 rat Schwann cells, PMP22 element beta-lactamase FRET, 24 h; ratio activity, negative = inhibition: at 38.3 µM (top of the series)
# Outline: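 Rat S16 Schwann cells with beta-Lac driven by a PMP22 intronic element, compound-treated 24 h at 37 °C. LiveBLAzer FRET B/G read: 460 nm normalized to potassium clavulanate vs DMSO; 535 nm FRET as viability; concentration-effect curves classified.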
# Chain of Glutaminase kidney isoform, mitochondrial (Homo sapiens) (O94925 whole entry, looked up, canonical isoform): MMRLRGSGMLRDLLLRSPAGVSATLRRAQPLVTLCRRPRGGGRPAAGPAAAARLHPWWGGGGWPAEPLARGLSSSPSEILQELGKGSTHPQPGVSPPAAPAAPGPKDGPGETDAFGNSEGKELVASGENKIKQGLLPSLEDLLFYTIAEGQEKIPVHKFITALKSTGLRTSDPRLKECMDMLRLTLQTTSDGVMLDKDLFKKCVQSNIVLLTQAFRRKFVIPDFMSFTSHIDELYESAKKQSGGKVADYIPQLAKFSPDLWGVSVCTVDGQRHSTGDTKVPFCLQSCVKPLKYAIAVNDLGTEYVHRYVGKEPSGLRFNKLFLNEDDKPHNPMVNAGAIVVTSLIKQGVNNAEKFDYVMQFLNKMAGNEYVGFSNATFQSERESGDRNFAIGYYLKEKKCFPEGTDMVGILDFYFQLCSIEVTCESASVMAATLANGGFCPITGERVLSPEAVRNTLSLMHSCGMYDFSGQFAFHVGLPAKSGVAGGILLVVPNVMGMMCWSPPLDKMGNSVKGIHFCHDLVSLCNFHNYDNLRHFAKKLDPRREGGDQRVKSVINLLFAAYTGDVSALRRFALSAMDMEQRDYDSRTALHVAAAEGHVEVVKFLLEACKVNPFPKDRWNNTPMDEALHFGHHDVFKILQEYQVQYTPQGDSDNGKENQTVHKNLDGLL
# Chain of Luciferin 4-monooxygenase (Photinus pyralis) (P08659 whole entry, looked up): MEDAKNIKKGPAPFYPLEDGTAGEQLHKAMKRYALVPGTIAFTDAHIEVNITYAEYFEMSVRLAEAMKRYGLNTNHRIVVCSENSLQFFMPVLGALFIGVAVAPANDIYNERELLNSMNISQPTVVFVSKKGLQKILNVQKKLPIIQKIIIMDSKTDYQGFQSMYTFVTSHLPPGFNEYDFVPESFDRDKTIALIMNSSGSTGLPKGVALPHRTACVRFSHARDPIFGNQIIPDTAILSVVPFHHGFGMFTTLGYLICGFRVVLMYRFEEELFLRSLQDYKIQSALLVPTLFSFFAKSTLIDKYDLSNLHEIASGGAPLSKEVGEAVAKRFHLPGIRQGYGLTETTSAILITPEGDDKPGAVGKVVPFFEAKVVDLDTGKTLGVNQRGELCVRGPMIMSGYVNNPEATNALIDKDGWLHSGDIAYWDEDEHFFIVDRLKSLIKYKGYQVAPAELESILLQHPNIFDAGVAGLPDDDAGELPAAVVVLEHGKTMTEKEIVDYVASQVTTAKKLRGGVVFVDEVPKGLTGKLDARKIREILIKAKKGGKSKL
# Chain of Voltage-gated inwardly rectifying potassium channel KCNH2 (Homo sapiens) (Q12809 whole entry, looked up): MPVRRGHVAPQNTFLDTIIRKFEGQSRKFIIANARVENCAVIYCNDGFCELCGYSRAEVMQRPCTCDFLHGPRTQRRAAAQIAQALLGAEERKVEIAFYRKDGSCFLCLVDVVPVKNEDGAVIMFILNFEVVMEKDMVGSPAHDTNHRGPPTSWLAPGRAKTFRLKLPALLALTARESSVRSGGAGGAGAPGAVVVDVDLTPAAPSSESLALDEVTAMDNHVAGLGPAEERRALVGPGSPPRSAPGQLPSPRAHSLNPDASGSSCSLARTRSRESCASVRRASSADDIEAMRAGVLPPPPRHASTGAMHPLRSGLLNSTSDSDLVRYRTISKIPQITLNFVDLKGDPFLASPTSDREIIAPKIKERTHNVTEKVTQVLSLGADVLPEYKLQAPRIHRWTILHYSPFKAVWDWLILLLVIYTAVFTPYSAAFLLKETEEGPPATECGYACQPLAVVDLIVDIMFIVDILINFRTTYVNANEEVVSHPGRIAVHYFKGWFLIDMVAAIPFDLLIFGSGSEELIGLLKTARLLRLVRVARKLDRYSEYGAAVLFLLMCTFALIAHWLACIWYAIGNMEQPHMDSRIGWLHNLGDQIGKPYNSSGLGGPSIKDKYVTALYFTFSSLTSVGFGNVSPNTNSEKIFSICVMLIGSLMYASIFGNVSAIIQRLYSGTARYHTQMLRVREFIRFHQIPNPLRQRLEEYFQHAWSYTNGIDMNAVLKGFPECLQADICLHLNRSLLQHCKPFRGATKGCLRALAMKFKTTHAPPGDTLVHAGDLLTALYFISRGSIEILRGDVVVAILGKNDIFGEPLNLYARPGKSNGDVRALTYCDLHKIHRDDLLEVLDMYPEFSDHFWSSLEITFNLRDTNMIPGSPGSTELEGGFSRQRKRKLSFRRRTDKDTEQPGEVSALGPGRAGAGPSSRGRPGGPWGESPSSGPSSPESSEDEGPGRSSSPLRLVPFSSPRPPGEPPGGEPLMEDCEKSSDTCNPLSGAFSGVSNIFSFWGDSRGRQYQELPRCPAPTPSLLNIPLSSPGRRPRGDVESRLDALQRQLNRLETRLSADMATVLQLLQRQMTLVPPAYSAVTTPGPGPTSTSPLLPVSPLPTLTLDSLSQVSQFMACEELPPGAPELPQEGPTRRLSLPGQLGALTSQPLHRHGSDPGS
structure (smiles),measurement,setting,value
N[C@H](CO)C(=O)O,Potency,[1],inactive
same,Potency,[2],inactive
same,Potency,[3],inactive
same,Potency,[4],inactive
CCN(CC)CCOc1ccc(C(O)(Cc2ccc(Cl)cc2)c2ccc(C)cc2)cc1 (stereo not given),Potency,[1],3.98 µM (active)
same,Potency,[5],inactive
same,Potency,[6],inactive
CCCCCCCCCCCCCCCC[N+](C)(C)CCN(Cc1ccc(OC)cc1)c1ncccn1,Potency,[1],1.41 µM (active)
same,Potency,[5],inactive
same,Potency,[6],inactive
COCc1c(C(C)C)nc(C(C)C)c(/C=C/[C@@H](O)C[C@@H](O)CC(=O)O)c1-c1ccc(F)cc1,Potency,[1],inactive
same,Potency,[2],inactive
same,Potency,[3],4.55 µM (active)
same,Potency,[6],8.91 µM (active)
CN(C)CC/C=C1\c2ccccc2Sc2ccc(Cl)cc21,Potency,[1],8.91 µM (active)
same,Potency,[6],inactive
COc1cc(-c2ccc(=O)[nH]n2)ccc1OC(F)F,Potency,[1],inactive
same,Potency,[2],inactive
Oc1ccc(O)cc1,Potency,[1],inactive
same,Potency,[6],19.9 µM (active)
same,Potency,[4],2.51 µM (active)
O=C(OCCOCCO)c1ccccc1Nc1cccc(C(F)(F)F)c1,Potency,[1],inactive
same,Potency,[2],inactive
same,Potency,[3],inactive
CCOC(=O)COc1ccc2c(C)c(CCN(CC)CC)c(=O)oc2c1Cl,Potency,[1],12.6 µM (active)
same,Potency,[3],inactive
same,Potency,[6],inactive
C1CCc2nnnn2CC1,Potency,[1],inactive
same,Potency,[2],inactive
same,Potency,[6],inactive
same,Potency,[4],inactive
C[C@@H]1CN(CCCn2c3ccccc3c3ccccc32)C[C@H](C)N1,Potency,[1],10 µM (active)
same,Potency,[2],32.2 µM (active)
same,Potency,[6],inactive
CCCCCCCCCCOCC(O)CN (stereo not given),Potency,[1],25.1 µM (active)
same,Potency,[5],inactive
same,Potency,[6],inactive
c1ccc(-c2ccc(C(c3ccccc3)n3ccnc3)cc2)cc1 (stereo not given),Potency,[1],12.6 µM (active)
same,Potency,[2],inactive
same,Potency,[3],inactive
same,Potency,[6],inactive
CCCCOc1ccc(C(=O)CCN2CCCCC2)cc1,Potency,[1],10 µM (active)
same,Potency,[2],inactive
O=C1[C@H]2CCCC[C@H]2C(=O)N1CCCCN1CCN(c2nsc3ccccc23)CC1,Potency,[1],5.01 µM (active)
same,Potency,[2],32.2 µM (active)
same,Potency,[6],inactive
C[N+]1(CCCCC[N+]2(C)CCCC2)CCCC1,Potency,[1],inactive
same,Potency,[2],inactive
same,Potency,[3],inactive
same,Potency,[4],inactive
NC(CO)(CO)CO,Potency,[1],inactive
same,Potency,[2],inactive
same,Potency,[3],inactive
NC(CS)C(=O)O (stereo not given),Potency,[1],inactive
same,Potency,[2],inactive
same,Potency,[3],inactive
same,Potency,[6],inactive
Nc1ccc(C(=O)Nc2ccccc2N)cc1,Potency,[1],inactive
same,Potency,[2],inactive
same,Potency,[3],inactive
CC(C)COC(=O)c1ccc(N)cc1,Potency,[1],inactive
same,Potency,[2],inactive
same,Potency,[6],inactive
O=C(N/N=C/c1ccccc1O)c1ccncc1,Potency,[1],inactive
same,Potency,[3],inactive
CN1CCC[C@@H]1c1cccnc1,Potency,[1],inactive
same,Potency,[2],inactive
same,Potency,[3],inactive
O=C1CCC(c2ccc(-n3ccnc3)cc2)=NN1,Potency,[1],inactive
same,Potency,[2],inactive
same,Potency,[3],inactive
same,Potency,[6],inactive
same,Potency,[4],inactive
CC(C)(CO)[C@@H](O)C(=O)NCCCO,Potency,[1],inactive
same,Potency,[2],inactive
same,Potency,[3],inactive
CCCCC(CC)CN=C(N)NC(N)=NCCCCCCN=C(N)NC(N)=NCC(CC)CCCC (stereo not given),Potency,[1],inactive
same,Potency,[2],20.3 µM (active)
same,Potency,[3],25.6 µM (active)
same,Potency,[6],inactive
COc1cc(OC)cc(OC)c1,Potency,[1],inactive
same,Potency,[2],inactive
same,Potency,[3],inactive
CC(=O)c1ccc2c(c1)N(CCCN1CCC(CCO)CC1)c1ccccc1S2,Potency,[1],1.26 µM (active)
same,Potency,[2],inactive
same,Potency,[6],inactive
CCC(=O)c1c(O)cc(O)cc1O,Potency,[1],inactive
same,Potency,[2],inactive
same,Potency,[6],inactive
CCCC1O[C@@H]2C[C@H]3[C@@H]4CCC5=CC(=O)C=C[C@]5(C)[C@H]4[C@@H](O)C[C@]3(C)[C@]2(C(=O)CO)O1 (stereo not given in full),Potency,[1],inactive
same,Potency,[4],inactive
OC(CCN1CCCCC1)(c1ccccc1)c1ccccc1,Potency,[1],14.1 µM (active)
same,Potency,[2],inactive
O=C(Nc1ccc(Cl)c(Cl)c1)C1CC1,Potency,[1],inactive
same,Potency,[2],inactive
C[C@@H]1C(=O)NC2=Nc3cccc(Cl)c3CN21,Potency,[1],inactive
same,Potency,[5],inactive
same,Potency,[6],inactive
same,Potency,[4],inactive
Nc1ccc(/C=C/c2ccc(N)cc2S(=O)(=O)O)c(S(=O)(=O)O)c1,Potency,[1],inactive
same,Potency,[2],inactive
CC1=C(C(=O)OC(C)C)C(c2cccc([N+](=O)[O-])c2)C(C(=O)OC2CN(C(c3ccccc3)c3ccccc3)C2)=C(N)N1 (stereo not given),Potency,[1],inactive
same,Potency,[6],inactive
CC(=O)O[C@H]1C[C@@H]2CC[C@@H]3[C@H](CC[C@@]4(C)[C@H]3C[C@H]([N+]3(C)CCCCC3)[C@@H]4OC(C)=O)[C@@]2(C)C[C@@H]1[N+]1(C)CCCCC1,Potency,[1],inactive
CCC(NC(C)C)C(O)c1ccc(O)c(O)c1 (stereo not given),Potency,[1],inactive

# Source: PubChem BioAssay (NCATS)
